Compounds without any hit were thinned out: in the full panel of roughly 83,000, 20% have a hit.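 Testing used 96-well plates and a 48-hour single-concentration exposure. Example: -40 means 40% of the starting cells died.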 Values without a mark were called inactive. Calls of active or inactive are those of the source. The calls were made as follows: active = growth percent below 10; inactive = the rest.

The assay relates to MDA-MB-468 breast. Kind of assay: NCI-60 one-dose screen, 48 h (100 = growth as untreated, 0 = no growth, -100 = all killed). The following applies: 10 µM unless noted.
`O=C1OCC2=C1C(c1ccc(Cl)c(Cl)c1)c1cc3c(cc1N2CCO)CCC3` (stereo not drawn): the growth is 22.9%. In the case of `CSCCC(NC(=O)C(Cl)Cl)C(=O)O` (stereo not drawn), the growth was 94.6%. For the molecule `CCN1C(=O)N(CC)C2C1NN=c1s/c(=C\c3ccccc3)c(=O)n12` (stereo not drawn), the growth was 22.5%.

Consider `O=C(/C=C(O)/C=C/c1ccc(SC(F)(F)F)cc1)/C=C/c1ccc(SC(F)(F)F)cc1`, for which the growth was 100%. Take `CN1/C(=C\C(I)C(I)C2=[N+](C)c3ccccc3C2(C)C)C(C)(C)c2ccccc21` (stereo not drawn): the growth is -17.6% (active). On to `CS(=O)(=O)Cc1cnc(C2OCCO2)s1`, for which the growth is 97.7%. For the molecule `CN1C2CCC1/C(=C\c1ccc(Cl)cc1)C1=C2[C@@H](c2ccc(Cl)cc2)C(C#N)=C(N)O1` (stereo partly drawn), the growth was 77.9%. Take `COc1cccc2c1C(=O)c1c(O)c3c(c(O)c1C2=O)C[C@@](O)(C(=O)CO)C[C@@H]3OC1CC(OC(C)=O)C(OC(C)=O)C(C)O1` (stereo partly drawn): the growth was -25.8% (active). Consider `O=C1CCN(Cc2ccccc2)C(=S)N1`, for which the growth is 110%.

Consider `COc1cc(/C=C2\C(=O)N(Cc3ccc(Cl)cc3)c3ccccc32)cc(OC)c1OC`, for which the growth is -18.3% (active). `CN(C)CCNc1nc2ccccc2c2c(=O)c3cc(F)ccc3sc12`: the growth is -28.1% (active).

Turning to `COC(=O)CCCCCCCCC(C)c1ccc(C(C)=O)cc1` (stereo not drawn), the growth was 110%. On to `O=C1c2cc3c(cc2-c2c1c1cc(F)c(F)cc1c(=O)n2C[C@H](O)CO)OCO3`, for which the growth was -57.2% (active).

The record behind these values is PubChem BioAssay (NCI).
